Out of some 24,000 compounds screened, about 180 (0.75%) were called active. The sample as a whole holds a higher share of actives than the screen did. Values without a mark were called inactive. Cut-off read from the data, not from the text of the source: active = inhibition above about 30%; inconclusive = no clear call, values can overlap the other calls; inactive = below that.

Sequence of fMet-Leu-Phe receptor (Homo sapiens) (P21462 whole entry, looked up): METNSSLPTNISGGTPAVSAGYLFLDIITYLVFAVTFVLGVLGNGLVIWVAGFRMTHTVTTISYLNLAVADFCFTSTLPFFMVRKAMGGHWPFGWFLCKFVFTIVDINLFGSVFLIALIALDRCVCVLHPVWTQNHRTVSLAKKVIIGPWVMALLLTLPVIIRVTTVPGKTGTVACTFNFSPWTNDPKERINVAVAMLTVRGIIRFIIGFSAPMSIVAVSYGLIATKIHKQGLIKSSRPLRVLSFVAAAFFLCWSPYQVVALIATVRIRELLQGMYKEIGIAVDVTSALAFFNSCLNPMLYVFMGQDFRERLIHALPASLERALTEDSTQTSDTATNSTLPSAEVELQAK

The test addresses fMet-Leu-Phe receptor (Homo sapiens) (UniProt P21462). Nature of the test: small molecules displacing FPR fluorescent ligand – cell-based, FPRL1 counter-screen, flow cytometry, primary screen (AID 440).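 Note: 0% = buffer wells and 100% = receptor blocker peptide wells.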 Conditions: FPR-expressing cells, fluorescent ligand binding, active compounds read high, concentration not given here. For orientation: A counterscreen serves to expose hits that act by an unwanted route or on another target.
The term inhibition denotes the drop in the measured response relative to a control, in per cent. As for `CCOc1ccc(N(CC(=O)OC)S(=O)(=O)c2c(C)noc2C)cc1`, the inhibition was -18.8%.

As for `CCn1ncc(C2=NOC(C(=O)N3CCN(c4ccccc4)CC3)C2)c1C` (centres undefined), the inhibition is -5.6%.

In the case of `CN1CCCC(OC(=O)COc2ccc(Br)cc2)C1` (centres undefined), the inhibition was -3%.

On to `OCc1n[nH]c(CO)n1`, for which the inhibition was 1.3%.

As for `O=c1c(-c2ccccc2)coc2c(CN3CCOCC3)c(O)ccc12`, the inhibition is -5.5%.

With `CCCS(=O)(=O)N1CCC(C(=O)NCCCN(C)Cc2ccccc2)CC1`, the inhibition is -2.3%.

Turning to `O=C(NCCc1ccc(Cl)cc1)C1CC(=O)N(C2CCCCC2)C1` (centres undefined), the inhibition is -0.9%.

On to `Cc1sc(NC(=O)C2C3CCC(O3)C2C(=O)O)c(C(=O)OC(C)C)c1-c1ccc(Cl)cc1` (centres undefined), for which the inhibition is 6.3%.

As to `COc1ccc(CNC(=O)C2CCN(S(=O)(=O)N3CCOCC3)CC2)cc1`, the inhibition is -0.9%.

As to `Cc1cccn2c(=O)c3cc(C(=O)NCc4ccccn4)n(C)c3nc12`, the inhibition was -5.1%.

For the compound `C=CCN(CC=C)C(=O)CN1C(=O)c2ccccc2C1=O`, the inhibition is 13.3%.

As for `COc1ccc(CC(NC(C)=O)C(=O)NC2CCN(C(=O)Nc3ccc(C#N)cc3)CC2)cc1OC` (centres undefined), the inhibition is 13.5%.

Consider `Cc1ccc(NC(=O)CN(C)S(=O)(=O)c2cnc[nH]2)cc1C`, for which the inhibition was -11.5%.

`O=C(C1=C(O)C(=O)N(Cc2ccccc2)C1c1ccco1)c1ccco1` (centres undefined): the inhibition was 43.1% (active).

Consider `Cc1cc(=O)oc(C)c1C(=O)NCc1ccc(F)cc1`, for which the inhibition was -12.6%.

`CCOc1ccc(OCC)c(NC(=O)CN(C)S(=O)(=O)c2cccc3nsnc23)c1`: the inhibition is -0.8%.

Regarding `CCCC(=O)C1=C(N(C)c2ccccc2)CC(C)(C)C(C(=O)OC)C1=O` (centres undefined), the inhibition is 1.9%.

On to `COc1cc(C2C(C#N)=C(C)NC3=C2C(=O)CC(C)(C)C3)ccc1O` (centres undefined), for which the inhibition is 4.9%.

For `Cc1cc(Cl)c(S(=O)(=O)Nc2ccc3c(c2)OCCO3)cc1OCC(N)=O`, the inhibition was -7.6%.

For the compound `CCN(CC)CCNC(=O)Cn1cnc2sc(C)c(S(=O)(=O)N3CCOCC3)c2c1=O`, the inhibition is -9.4%.

Consider `O=C1CC(c2ccccc2)CC(O)=C1C=NCCN1CCOCC1` (centres undefined), for which the inhibition is 9.7%.

For the compound `O=C1c2ccccc2C(O)N1Cc1ccccc1` (centres undefined), the inhibition was -3.5%.

For `COCCCN1C(=O)C(=O)/C(=C(/O)c2ccc3c(c2)CC(C)O3)C1c1cccnc1` (centres undefined), the inhibition was 33.5% (active).

As to `CCOC(=O)N1CCN(C(=O)c2cc3c(-c4ccc(Cl)cc4)nn(C)c3s2)CC1`, the inhibition is 8.5%.

For `CCOC(=O)N1CCN(C(=O)CSc2nnc(-c3c[nH]c4ccccc34)n2CCOC)CC1`, the inhibition is 8.4%.

Consider `CCN(CC)S(=O)(=O)N1CCC(C(=O)NC(C)CCc2ccccc2)CC1` (centres undefined), for which the inhibition is -9.4%.

For `Nc1ccc(-n2nncc2-c2ccco2)cc1`, the inhibition was 3%.

Consider `COc1ccc(/C(O)=C2\C(=O)C(=O)N(Cc3ccco3)C2c2ccc(OC)cc2OC)cc1` (centres undefined), for which the inhibition is 38% (active).

`Cc1ccnc(N2C(=O)c3ccccc3C2Nc2ccc3c(c2)OCCO3)c1` (centres undefined): the inhibition is -0.2%.

For the compound `COc1ccc(CN2C(=O)CN=C2Nc2ccc(C)cc2C)cc1`, the inhibition was 6.5%.

Regarding `O=C(Cn1c(=O)n(Cc2ccco2)c(=O)c2ccccc21)NCC1CCCO1` (centres undefined), the inhibition was 5.8%.

Regarding `CCOc1ccc(/C(O)=C2/C(=O)C(=O)N(Cc3cccnc3)C2c2ccc(N(C)C)cc2)c(C)c1` (centres undefined), the inhibition was 27.7%.

For the compound `CCOC(=O)c1[nH]c2c(c1C)C(=O)CC(c1ccc(N(C)C)cc1)C2` (centres undefined), the inhibition was 9%.

Regarding `O=C(Nc1ccn(Cc2ccc(F)cc2)n1)c1ccncc1`, the inhibition is -7.7%.

For the compound `Cc1ccc(C)c(S(=O)(=O)n2cnc3ccccc32)c1`, the inhibition was -0.2%.

For `Cc1nc(C)c(C(=O)Nc2cccc(C)c2C)o1`, the inhibition is 3%.

In the case of `CCOC(=O)c1sc(=S)n(-c2cccc(OC)c2)c1N`, the inhibition is 11%.

Regarding `O=C(CS(=O)(=O)c1cn(Cc2ccc(Cl)cc2)c2ccccc12)N1CCOCC1`, the inhibition was 15%.

For `COc1ccc(C(=O)Nc2nncs2)c(OC)c1`, the inhibition was 5.3%.

Turning to `CCC(C)(NC(=O)c1ccccn1)C(=O)NC1CCCCC1` (centres undefined), the inhibition is 6.6%.

`Cn1cccc1C1(C(F)(F)F)NCCNC1=O` (centres undefined): the inhibition is 1.7%.

Regarding `CCOc1ccc(CC(=O)Nc2ccc(S(=O)(=O)Nc3cc(C)on3)cc2)cc1OCC`, the inhibition was -0.6%.

Consider `O=C(COC(=O)c1ccccc1C(=O)c1ccccc1)c1ccco1`, for which the inhibition is -1%.

In the case of `CSc1ccc(NC(=O)N2CC(C)OC(C)C2)cc1` (centres undefined), the inhibition is -6.4%.

Regarding `CCOC(=O)c1ccc(CS(=O)c2ccc(Cl)cc2)o1` (centres undefined), the inhibition is -1.1%.

Consider `CCOC(=O)CN1CC23C=CC(O2)C(C(=O)Nc2ccc(F)cc2)C3C1=O` (centres undefined), for which the inhibition was -4.5%.

As to `CC1=C(C)CC2C(=O)N(c3cccc4ccccc34)C(=O)C2C1` (centres undefined), the inhibition is -2.3%.

Turning to `CCC1Oc2ccc(Cl)cc2N(CC(=O)O)C1=O` (centres undefined), the inhibition is 4.3%.

As for `O=C(Nc1ccccc1)N(Cc1cccnc1)Cc1ccco1`, the inhibition is 4.3%.

As for `COc1ccc(-c2nc(CS(=O)CC(=O)NCc3cccnc3)c(C)o2)cc1OC` (centres undefined), the inhibition was 7.2%.

As for `Cc1cc(C)c(C#N)c(SCS(=O)c2ccc(C(C)(C)C)cc2)n1` (centres undefined), the inhibition was -4.1%.

Take `CCOC(=O)c1cc2cc(-c3c(C(=O)OCC)oc4cc(O)cc(O)c4c3=O)ccc2o1`: the inhibition is -2.3%.

`Cc1noc(C)c1S(=O)(=O)N(CC(=O)Nc1ccc2c(c1)OCCO2)c1ccc(C(C)C)cc1`: the inhibition was 0.9%.

For `O=C1CCC(Cc2ccccc2)N1` (centres undefined), the inhibition was 1.5%.

With `CCCCCCn1c(CN2CCCCC2)nc2c1c(=O)n(C)c(=O)n2C`, the inhibition was -5.5%.

Turning to `Clc1ccc(Cc2nn3c(-c4ccncc4)nnc3s2)cc1`, the inhibition is 46.7% (active).

For the compound `CCCn1nnc2sc3c(c2c1=O)CCC(C)C3` (centres undefined), the inhibition was 0.2%.

Turning to `O=C(CN1C(=O)COc2ccccc21)Nc1ccc(F)cc1`, the inhibition was 4.3%.

In the case of `Cc1cc(C(=O)O)c(S(C)(=O)=O)s1`, the inhibition was -3.8%.

In the case of `Cn1c(=O)n(C)c2cc(CNc3ccc(N4CCOCC4)c(C(=O)O)c3)ccc21`, the inhibition was 0.5%.

On to `CCOC(=O)N1CCN(C(=O)C2CC(c3ccc(F)cc3)=NO2)CC1` (centres undefined), for which the inhibition is 9.4%.

Turning to `COC(=O)c1c(-c2ccc(C)cc2)csc1N`, the inhibition was 7%.

For `CCCCOCCCNC(=O)c1ccccc1OCC`, the inhibition was 1.4%.

Consider `Cc1cc(C)nc(-n2nc(C)cc2NC(=O)c2ccc(Br)o2)n1`, for which the inhibition is -6.1%.

On to `O=C(O)CC(c1ccccc1)n1cnnn1` (centres undefined), for which the inhibition is -4.6%.

Consider `COc1ccccc1C(=O)N1CCN=C1SCc1cccnc1`, for which the inhibition was 0.1%.

Turning to `Cc1ccc(C)c(N(CC(=O)NCc2ccco2)C(=O)CCC(=O)Nc2ccccn2)c1`, the inhibition was 19%.

With `CCC(C(=O)Nc1ncccn1)(C(F)(F)F)C(F)(F)F`, the inhibition was -1.6%.

`COc1c(F)c(F)c(C(=O)O)c(Nc2ccccc2C)c1F`: the inhibition is -4.8%.

On to `CCOC(=O)c1sc(=S)n2c1[nH]c(=O)c1ccc(C(=O)OC)cc12`, for which the inhibition was 35.8% (active).

For `N#CCCN1CCN(S(=O)(=O)c2ccc(S(=O)(=O)N3CCCC3)cc2)CC1`, the inhibition was -3.3%.

As for `Fc1ccc2nc(Nc3nc4c(s3)CCCC4)sc2c1`, the inhibition is -14.3%.

`CCOC(=O)c1cc(NC(=O)SCC(=O)O)c(C)nc1C`: the inhibition is 3.8%.

Take `CC(=O)C1=C(O)C(=O)N(c2ccc(S(N)(=O)=O)cc2)C1c1ccccc1F` (centres undefined): the inhibition is -10.4%.

Turning to `CCCOc1ccc(C2c3c(oc4cc(C)c(C)cc4c3=O)C(=O)N2CCCN2CCOCC2)cc1` (centres undefined), the inhibition is 5.8%.

Turning to `c1ccc(Cc2nn3c(Cn4cnc5ccccc54)nnc3s2)cc1`, the inhibition was 4.2%.

Consider `Cc1cc(N2C(=O)C(=O)/C(=C(/O)c3ccc(Cl)cc3)C2c2cccc(Br)c2)no1` (centres undefined), for which the inhibition is 3.2%.

Consider `COC(=O)CNS(=O)(=O)c1ccc(Cc2ccc(S(=O)(=O)NCC(=O)OC)cc2)cc1`, for which the inhibition was -3.3%.

Take `O=C(C1=C(O)C(=O)N(c2ncccn2)C1c1cccs1)c1ccco1` (centres undefined): the inhibition is -4.1%.

In the case of `CCOC(=O)c1oc2ccccc2c1NC(=O)c1cccs1`, the inhibition is -2.1%.

For the compound `COc1ccccc1N1CCN(C(=O)c2c(-c3c(Cl)cccc3Cl)noc2C)CC1`, the inhibition was 6.9%.

Regarding `COc1cccc(Oc2ccc(N)cc2)c1`, the inhibition is -7.2%.

Consider `O=C(Nc1ccccc1C(F)(F)F)c1cc(-c2ccc(O)cc2)on1`, for which the inhibition was -2.3%.

As for `O=C(O)[C@@H]1CCCN1c1ncnc2sc3c(c12)CCC3`, the inhibition was 8.1%.

For the compound `CCCC(=O)Nc1nnc(CC(=O)OCC)s1`, the inhibition was 9.1%.

For `O=C(Nc1c2c(nn1-c1ccc(F)cc1)CS(=O)C2)C12CC3CC(CC(C3)C1)C2` (centres undefined), the inhibition is -5.4%.

As to `COc1cc2c(cc1NC(=O)CN1CCN(S(=O)(=O)c3ccc(F)cc3)CC1)oc1ccccc12`, the inhibition is 2.8%.

For the compound `Cc1nn(C)c(C)c1S(=O)(=O)N1CCc2ccccc21`, the inhibition was 8.9%.

With `Nc1nonc1-c1noc(-c2ccc(Br)o2)n1`, the inhibition is -6.7%.

Turning to `O=C(CCN1C(=O)c2ccccc2C1=O)NCCN1CCOCC1`, the inhibition was -4.5%.

`O=C(O)Cc1ccc(NC(=O)C2CCCCC2C(=O)O)cc1` (centres undefined): the inhibition was -9.4%.

For the compound `O=C(CN1CCN(S(=O)(=O)c2ccc(F)cc2)CC1)Nc1ccccc1F`, the inhibition is 5.7%.

In the case of `CCN(Cc1ccccc1)C(=O)CSc1nc(C)cc2c1C(=O)OC2`, the inhibition was 2%.

On to `Cc1cc(Nc2cccc(F)c2)n2ncnc2n1`, for which the inhibition was -3.6%.

Values taken from PubChem BioAssay AID440 (NMMLSC, 2006).
